According to PubChem BioAssay AID1159580 (chemical genetic matrix, 2015):
Where “and” joins values, the source holds several entries; their conditions need not be identical. Identical values can stand only once. Out of some 5,500 compounds screened, about 2,000 (36%) were called active. About 18% were inconclusive and are not listed. No stated cut-off is given here; in the data, active means normalized growth mostly below about 0.91 (no sharp cut-off); inconclusive means no clear call, values can overlap the other calls; inactive means mostly above about 0.92. This is one part of the list.

Test: chemical genetic growth profiling, strain panel (AID 1159580);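 further: tested at 20 µM; growth read once vehicle control cultures reached saturation at 30 °C; 1 = growth at the plate median or of vehicle wells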
Conditions: S. cerevisiae deletion strains, growth OD

Measured: normalized growth

C[C@H]1C(=O)O[C@@H]2CCN3CC=C(COC(=O)[C@](C)(O)[C@]1(C)O)[C@H]23
inactive: locus YAL021C, strain ccr4, stronger effect = lower value 1 | locus YAL026C, strain drs2, stronger effect = lower value 0.991 | locus YAL030W, strain snc1, stronger effect = lower value 0.989 | locus YBL061C, strain skt5, stronger effect = lower value 0.995 | locus YBR009C, strain hhf1, stronger effect = lower value 0.993 | locus YBR021W, strain FUR4, stronger effect = lower value 0.978 | locus YBR023C, strain chs3, stronger effect = lower value 0.995 | locus YBR171W, strain sec66, stronger effect = lower value 0.987 | locus YBR229C, strain ROT2, stronger effect = lower value 0.989 | locus YBR231C, strain swc5, stronger effect = lower value 0.984 | locus YBR279W, strain paf1, stronger effect = lower value 0.99 | locus YCL011C, strain gbp2, stronger effect = lower value 0.997 | locus YCL016C, strain dcc1, stronger effect = lower value 0.999 | locus YCL029C, strain bik1, stronger effect = lower value 0.99 | locus YCL069W, strain vba3, stronger effect = lower value 0.995 | locus YCR088W, strain abp1, stronger effect = lower value 0.992 | locus YDL005C, strain med2, stronger effect = lower value 0.992 | locus YDL035C, strain GPR1, stronger effect = lower value 0.999 | locus YDL040C, strain nat1, stronger effect = lower value 0.991 | locus YDL074C, strain BRE1, stronger effect = lower value 1.02 | locus YDL101C, strain DUN1, stronger effect = lower value 0.99 | locus YDL134C, strain PPH21, stronger effect = lower value 0.968 | locus YDL185W, strain tfp1, stronger effect = lower value 0.984 | locus YDL192W, strain arf1, stronger effect = lower value 0.981 | locus YDR001C, strain nth1, stronger effect = lower value 0.99 | locus YDR069C, strain doa4, stronger effect = lower value 0.99 | locus YDR101C, strain arx1, stronger effect = lower value 0.994 | locus YDR137W, strain rgp1, stronger effect = lower value 0.972 | locus YDR159W, strain sac3, stronger effect = lower value 0.984 | locus YDR162C, strain NBP2, stronger effect = lower value 0.996 | locus YDR195W, strain ref2 0.945 | locus YDR297W, strain sur2, stronger effect = lower value 0.998 | locus YDR318W, strain mcm21, stronger effect = lower value 0.996 | locus YDR334W, strain swr1, stronger effect = lower value 0.995 | locus YDR335W, strain msn5, stronger effect = lower value 0.989 | locus YDR388W, stronger effect = lower value 0.997 | locus YDR392W, strain spt3, stronger effect = lower value 0.995 | locus YDR502C, strain sam2, stronger effect = lower value 0.99 | locus YEL003W, strain gim4, stronger effect = lower value 0.991 | locus YEL037C, strain rad23, stronger effect = lower value 0.996 | locus YEL061C, strain CIN8 (second series), stronger effect = lower value 0.99 | locus YEL061C, strain CIN8, stronger effect = lower value 0.995 | locus YER015W, strain faa2, stronger effect = lower value 0.998 | locus YER016W, strain bim1, stronger effect = lower value 0.989 | locus YER110C, stronger effect = lower value 0.986 | locus YER111C, strain swi4, stronger effect = lower value 0.969 | locus YER155C, strain BEM2 (second series), stronger effect = lower value 0.937 | locus YER155C, strain BEM2, stronger effect = lower value 0.988 | locus YER167W, strain BCK2, stronger effect = lower value 0.982 | locus YFR010W, strain ubp6, stronger effect = lower value 0.99 | locus YGL078C, strain dbp3, stronger effect = lower value 0.988 | locus YGL086W, strain mad1, stronger effect = lower value 1.01 | locus YGL167C, strain pmr1, stronger effect = lower value 0.994 | locus YGL173C, strain kem1, stronger effect = lower value 0.994 | locus YGL227W, strain vid30, stronger effect = lower value 0.982 | locus YGL240W, strain doc1, stronger effect = lower value 0.987 | locus YGL248W, strain PDE1, stronger effect = lower value 0.997 | locus YGL253W, strain hxk2, stronger effect = lower value 0.994 | locus YGR135W, strain pre9, stronger effect = lower value 0.987 | locus YGR229C, strain SMI1, stronger effect = lower value 1 | locus YGR252W, strain gcn5, stronger effect = lower value 0.98 | locus YHR013C, strain ard1, stronger effect = lower value 1 | locus YHR027C, strain rpn1, stronger effect = lower value 0.991 | locus YHR030C, strain SLT2, stronger effect = lower value 0.986 and 0.998 | locus YHR079C, strain IRE1 (second series), stronger effect = lower value 0.994 | locus YHR079C, strain IRE1, stronger effect = lower value 0.985 | locus YHR094C, strain hxt1, stronger effect = lower value 0.991 | locus YHR129C, strain ARP1, stronger effect = lower value 0.989 | locus YHR142W, strain chs7, stronger effect = lower value 1 | locus YHR200W, strain rpn10, stronger effect = lower value 0.991 | locus YIL066C, strain RNR3, stronger effect = lower value 0.992 | locus YIL073C, strain SPO22, stronger effect = lower value 0.969 | locus YIL125W, strain kgd1, stronger effect = lower value 0.995 | locus YIR030C, strain dcg1, stronger effect = lower value 0.99 | locus YJL092W, strain hpr5, stronger effect = lower value 0.97 | locus YJL095W, strain BCK1 (second series), stronger effect = lower value 0.984 | locus YJL095W, strain BCK1, stronger effect = lower value 1.02 and 1 | locus YJL115W, strain asf1, stronger effect = lower value 0.969 | locus YJL129C, strain trk1, stronger effect = lower value 0.968 | locus YJL134W, strain LCB3, stronger effect = lower value 0.994 | locus YJL154C, strain vps35, stronger effect = lower value 0.991 | locus YJL164C, strain tpk1, stronger effect = lower value 1.01 | locus YJL166W, strain qcr8, stronger effect = lower value 0.987 | locus YJL168C, strain set2, stronger effect = lower value 0.997 | locus YJL187C, strain SWE1 (second series), stronger effect = lower value 0.995 | locus YJL187C, strain SWE1, stronger effect = lower value 0.996 | locus YJR043C, strain POL32, stronger effect = lower value 1.01 | locus YJR066W, strain TOR1, stronger effect = lower value 0.944 | locus YKL009W, strain mrt4, stronger effect = lower value 0.983
